Only some compounds are listed: those with a hit (about 6.8% of all), similar ones and a draw of the others.
KB-V1 MDR tox = qHTS assay for MDR1-selective chemotherapeutics: Primary screen using the drug-selected MDR subline cells KB-V1; KB-V1 MDR cells viability, CellTiter-Glo, 72 h; Potency, µM (top dose mostly 46.1 µM), hits mostly cytotoxic; actives 3.4% (n = 400,000); AID 1347076, 2019; also: nearly all actives have a fitted effect of over 60% in size
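qHTS viability screen in drug-selected KB-V1 MDR cells: 72 h compound treatment at 37 degrees C, ATP luminescence end point.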
PINK1 expr mod = A Quantitative High throughput Screen to Identify Chemical Modulators of PINK1 Expression; actives 0.2% (n = 410,000); Potency, µM (top dose mostly 76.6 µM), usual class: activators; PINK1 immunofluorescence, high-content cytometry, 24 h; AID 624263, 2012; active = well fitted activation curve with a large enough effect; inconclusive = small, poorly fitted or top-dose-only effect; cell line not stated here; also: nearly all actives have a fitted effect of over 65% in size
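A stable cell line was treated with compounds at 5 concentrations for 24 hours, with CCCP as control. PINK1 levels and mitochondrial localization were measured by immunofluorescence with mitochondrial, cell and nuclear markers after fixation, read by laser-scanning cytometry.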
KB-3-1 tox = qHTS assay for MDR1-selective chemotherapeutics: Primary screen using the parental adenocarcinoma cell KB-3-1; actives 1.4% (n = 400,000); KB-3-1 viability, CellTiter-Glo ATP luminescence, 72 h; AID 1347075, 2019; Potency, µM (highest dose often 46.1 µM), most hits filed as cytotoxic; also: nearly all actives have a fitted effect of over 60% in size
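Cytotoxicity measured as CellTiter-Glo luminescence after 72 h at 37 C. Compound titrations were pinned onto drug-naive KB-3-1 parental adenocarcinoma cells grown in DMEM with 10% FBS, and normalized data fitted to concentration-response curves.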
TSG101-PTAP inh = qHTS Assay for Iinhibitors of HIV-1 Budding by Blocking the Interaction of PTAP/TSG101; Tumor susceptibility gene 101 protein (Homo sapiens), Q99816; Fluorescence polarization, FITC-PTAP peptide / Tsg101 binding; Potency, µM (top dose mostly 115 µM), actives largely listed as inhibitors; 340,000 tested, under 10 active; active = well fitted inhibition curve with a large enough effect in the main read-out, with a control signal flat, not every such curve was filed as active; inconclusive = small, poorly fitted or top-dose-only effect, or effect the other way, or a change in a side signal; inactive = no such curve, though single readings can be large or run the other way
Target sequence (Q99816 whole entry, looked up): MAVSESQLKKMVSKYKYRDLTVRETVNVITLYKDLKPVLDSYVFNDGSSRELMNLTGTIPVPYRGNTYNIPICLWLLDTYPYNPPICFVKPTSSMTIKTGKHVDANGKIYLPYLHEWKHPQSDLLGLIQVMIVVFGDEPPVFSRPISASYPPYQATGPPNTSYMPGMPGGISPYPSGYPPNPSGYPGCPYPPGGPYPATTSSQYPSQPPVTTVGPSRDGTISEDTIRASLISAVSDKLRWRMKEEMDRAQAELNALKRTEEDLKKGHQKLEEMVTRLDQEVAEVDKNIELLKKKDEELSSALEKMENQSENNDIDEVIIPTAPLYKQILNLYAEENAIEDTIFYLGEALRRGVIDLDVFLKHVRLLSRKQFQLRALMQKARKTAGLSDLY
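Steps: Tsg101 binding domain dispensed (10 uM final), compounds pinned in DMSO, FITC-labeled PTAP-motif peptide added (50 nM final); after 20 min binding at room temperature, polarization measured.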
SW480 rereplic = A quantitative high throughput screen for small molecules that induce DNA re-replication in SW480 colon adenocarcinoma cells; SW480 DNA re-replication, Hoechst DNA content imaging, 48 h; Potency, µM (doses to about 46.1 µM), most hits filed as activators; actives 1.8% (n = 340,000); also: nearly all actives have a fitted effect of over 55% in size
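Image-based read-out: total Hoechst fluorescence of nuclei (405 nm excitation, 500-530 nm emission), with hits raising the fraction of high-intensity nuclei. SW480 colon cells incubated 48 hr with compounds at 37 C.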
MCF10A rerep = A quantitative high throughput screen for small molecules that induce DNA re-replication in MCF 10a normal breast cells; MCF 10A DNA re-replication, Hoechst nuclear intensity, 48 h; Potency, µM (highest dose often 46.1 µM), hits mostly activators; actives 2.9% (n = 350,000); AID 624296, 2012; also: nearly all actives have a fitted effect of over 50% in size
Each line names hits and unclear results; the compound was inactive in the other large screens; ! = not active in a repeat. Unless noted, calls follow the shape of the dose curve; as a rule, active = well fitted curve in the direction sought with a large enough effect; inconclusive = small, poorly fitted or top-dose-only effect, or another doubt; inactive = no such curve, though single readings can be large; an effect the other way counts as inactive or inconclusive.

CCOC(=O)[C@]12Cc3cc(OC)ccc3[C@H]1N(Cc1ccccc1)C(=O)c1ccccc12	KB-V1 MDR tox inconclusive, KB-3-1 tox inconclusive
CCOc1c(Cl)cc(CNCCc2c[nH]c3ccccc23)cc1OC	KB-V1 MDR tox 21µM, KB-3-1 tox inconclusive, SW480 rereplic inconclusive, MCF10A rerep 18µM
CCCCn1c(O)c(C(CC)=NC(C)c2ccccc2)c(=O)[nH]c1=O (stereo not drawn)	SW480 rereplic inconclusive, MCF10A rerep inconclusive
Cc1nccc2c1[nH]c1ccc(Br)cc12	KB-V1 MDR tox inconclusive
Cc1nn(Cc2ccccc2Cl)c(Cl)c1C(=O)O	none
C[C@H](N)[C@@H](O)c1ccccc1	none (no result: KB-V1 MDR tox, PINK1 expr mod, KB-3-1 tox, TSG101-PTAP inh)
Nc1c(C(=O)NCc2ccco2)c2nc3ccccc3nc2n1CCN1CCOCC1	KB-V1 MDR tox inconclusive, SW480 rereplic 5.2µM, MCF10A rerep 16µM
O=C(Nc1nnc(SCc2ccccc2Cl)s1)C1COc2ccccc2O1 (stereo not drawn)	MCF10A rerep inconclusive
O=C(c1ccc2nc3ccc(Cl)cc3c(=O)n2c1)N1CCC2(CC1)OCCO2	KB-V1 MDR tox 21µM (no result: TSG101-PTAP inh)
Cc1ccccc1NC(=O)c1cc(-c2ccccc2)n(CCCN2CCOCC2)c1C	none
CC12CCC3c4ccc(OC(=O)N(CCCl)CCCl)cc4CCC3C1CCC2O (stereo not drawn)	KB-V1 MDR tox 5.8µM, PINK1 expr mod inconclusive, KB-3-1 tox inconclusive, SW480 rereplic inconclusive, MCF10A rerep 21µM
O=C(c1cccc(C(F)(F)F)c1)C1CCCN(Cc2ccccc2O)C1 (stereo not drawn)	none
CC(=O)NCC(N)C(=O)c1ccc(Cl)c(Cl)c1 (stereo not drawn)	none (no result: KB-V1 MDR tox, KB-3-1 tox, TSG101-PTAP inh, SW480 rereplic, MCF10A rerep)
COc1ccc(CN2C(=O)NC(=O)/C(=C\c3ccco3)C2=O)cc1	none
CC1CCC2(CC1)NC(=O)N(NC(=O)CCl)C2=O (stereo not drawn)	none
CC1=C(N2CC2)C(=O)C(CO)=C(N2CC2)C1=O	KB-V1 MDR tox 0.26µM, KB-3-1 tox 0.46µM, SW480 rereplic inconclusive, MCF10A rerep inconclusive
CCOC(=O)[C@]12Cc3ccccc3[C@H]1N(CCC(=O)OC)C(=O)c1ccccc12	KB-V1 MDR tox 5.2µM, KB-3-1 tox 5.2µM (no result: TSG101-PTAP inh, SW480 rereplic, MCF10A rerep)
CCCCCC(O)C1C(=O)OC(C)C(O)\C=C/C=C\C=C/C=C\C=C(\C)C(O)C(O)C(O)CC(O)CC(O)CC(O)CC(O)CC1O (stereo not drawn)	none (no result: KB-V1 MDR tox, PINK1 expr mod, KB-3-1 tox, TSG101-PTAP inh)
CCCNC(=O)c1c(N)n(CC2CCCO2)c2nc3ccccc3nc12 (stereo not drawn)	KB-V1 MDR tox inconclusive, SW480 rereplic 16µM, MCF10A rerep 18µM
CCCCn1c(O)c(C(CC)=Nc2ccc(OC)cc2OC)c(=O)[nH]c1=O	KB-V1 MDR tox 21µM, KB-3-1 tox inconclusive, SW480 rereplic inconclusive, MCF10A rerep inconclusive
C=CCn1c(O)c(C(C)=Nc2ccc(N(C)C)cc2)c(=O)[nH]c1=O	KB-3-1 tox inconclusive, SW480 rereplic inconclusive, MCF10A rerep inconclusive
CC(=O)OCC(=O)[C@@H]1CC[C@H]2[C@H]3CC[C@H]4C[C@@H](O)CC[C@]4(C)[C@@H]3C(=O)C[C@@]12C	none (no result: KB-V1 MDR tox, PINK1 expr mod, KB-3-1 tox, TSG101-PTAP inh)
Nc1c(C(=O)NCc2ccco2)c2nc3ccccc3nc2n1Cc1ccccc1	SW480 rereplic 21µM, MCF10A rerep inconclusive
CCCCCN1C(=O)c2ccccc2[C@@]2(C(=O)OCC)Cc3cc(OC)ccc3[C@@H]12	KB-V1 MDR tox inconclusive, KB-3-1 tox 5.8µM (no result: TSG101-PTAP inh, SW480 rereplic, MCF10A rerep)
Cc1cc(C)c(Cn2c(C(=O)O)c(C=O)c3ccccc32)c(C)c1	KB-V1 MDR tox inconclusive, TSG101-PTAP inh inconclusive, SW480 rereplic inconclusive, MCF10A rerep 6.5µM
O=C(c1ccc(C(F)(F)F)cc1)C1CCCN(Cc2ccc(CO)o2)C1 (stereo not drawn)	KB-V1 MDR tox 18µM

Screening results: PubChem, National Center for Advancing Translational Sciences (NCATS)
